The results in this text go back to PubChem BioAssay (NCATS).

Records with an inconclusive call do not appear. Values without a mark were called inactive. The source made the active and inactive calls. The call rests on the fitted dose curve; in most records, active means well fitted curve in the direction sought with a large enough effect; inconclusive means small, poorly fitted or top-dose-only effect, or another doubt; inactive means no such curve, though single readings can be large; an effect the other way counts as inactive or inconclusive.

The test system of one experiment is MCC-26. The experiment in a line: qHTS assay to identify novel small-molecules to repurpose for Merkel cell carcinoma treatment (AID 1296009). Further: nearly all actives have a fitted effect of over 60% in size. Further: potency means the concentration at half of the fitted maximal effect. Particulars: MCC and control cell lines, CellTiter-Glo viability, 72 h; series mostly up to 46 µM. Put shortly:
(§1)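 72 hr, 37 degree celsius; NPC 8-pt / MIPE 11-pt dose response; compound pinned in DMSO; CellTiter-Glo, 10 min RT, luminescence; normalized to no-cell and DMSO controls.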
(Quantitative high-throughput screening tests each substance at several concentrations.)

Another experiment deals with MKL-1. Described as above. The note with it: MCC and control cell lines, CellTiter-Glo viability, 72 h; series mostly up to 46 µM. The essentials: as §1
(In general: In ATP-based viability assays light output follows the ATP content of the culture.)

Another experiment concerns MKL-2. The description is as above. The note with it: MCC and control cell lines, CellTiter-Glo viability, 72 h; series mostly up to 46 µM. Put shortly: as §1
The next experiment relates to NIH3T3. The experiment is described as above. Particulars: MCC and control cell lines, CellTiter-Glo viability, 72 h; at 44.8 µM (top of the series) unless noted. The essentials: as §1
Another experiment concerns UISO. The experiment is described as above. The note with it: MCC and control cell lines, CellTiter-Glo viability, 72 h; series mostly up to 46 µM. Put shortly: as §1
A further experiment concerns WaGa. Described as above. Particulars: MCC and control cell lines, CellTiter-Glo viability, 72 h; series mostly up to 46 µM. The essentials: as §1
The test system of the next experiment is C33A. Nature of the experiment: Primary qHTS to identify gynecologic anti-cancer compounds using libraries of approved drugs and bioactive compounds (AID 1345084). Further: nearly all actives have a fitted effect of over 55% in size. The note with it: Gynecologic cancer cell panel viability, ATPlite luminescence, 48 h; series mostly up to 57.5 µM. The essentials: (§2)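 Five-concentration response, 48 h; readout is ATP-driven luciferase luminescence.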

Another experiment has as its system CAOV3. The description is as above. The note with it: Gynecologic cancer cell panel viability, ATPlite luminescence, 48 h; series mostly up to 57.5 µM. The essentials:
as §2

The next experiment deals with CASKI. The description is as above. The note with it: Gynecologic cancer cell panel viability, ATPlite luminescence, 48 h; series mostly up to 57.5 µM. The essentials:
as §2

The next experiment relates to Es-2. Described as above. Particulars: Gynecologic cancer cell panel viability, ATPlite luminescence, 48 h; series mostly up to 57.5 µM. Put shortly: as §2
For another experiment, the system named is HeLa. The description is as above. The note with it: Gynecologic cancer cell panel viability, ATPlite luminescence, 48 h; series mostly up to 57.5 µM. The essentials: as §2
A further experiment concerns Hek293T. Described as above. The note with it: Gynecologic cancer cell panel viability, ATPlite luminescence, 48 h, control line for the selectivity index; series mostly up to 57.5 µM. The essentials: as §2
Another experiment deals with JEG-3. The experiment is described as above. The note with it: Gynecologic cancer cell panel viability, ATPlite luminescence, 48 h; series mostly up to 57.5 µM. The essentials:
as §2

In the next experiment the test system is OV90. Described as above. The note with it: Gynecologic cancer cell panel viability, ATPlite luminescence, 48 h; series mostly up to 57.5 µM. Put shortly: as §2
Another experiment concerns PA-1. The experiment is described as above. Particulars: Gynecologic cancer cell panel viability, ATPlite luminescence, 48 h; series mostly up to 57.5 µM. The essentials: as §2
The subject of a further experiment is SKOV3. Described as above. The note with it: Gynecologic cancer cell panel viability, ATPlite luminescence, 48 h; series mostly up to 57.5 µM. The essentials: as §2
The next experiment relates to Tov-21-G. Described as above. Particulars: Gynecologic cancer cell panel viability, ATPlite luminescence, 48 h; series mostly up to 57.5 µM. Put shortly: as §2
A further experiment relates to Tov112D. The description is as above. Particulars: Gynecologic cancer cell panel viability, ATPlite luminescence, 48 h; series mostly up to 57.5 µM. Put shortly:
as §2

A short description of experiment [1]: Drug repurposing screens with cells derived from glioblastoma tumor samples (AID 1345199). Further: nearly all actives have a fitted effect of over 40% in size. Further: potency means the concentration at half of the fitted maximal effect. The note with it: GBM patient neurospheres viability, ATP luminescence, 48 h. Put shortly:
(§3)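 Four patient lines of CD133+ GBM neurospheres were screened at several concentrations; hits were retested in those lines plus three slower-growing GBM lines, using 48-hour treatment and ATP-based viability.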

Another experiment deals with astro. The experiment is described as above. The note with it: viability, ATP luminescence, 48 h; series mostly up to 45.9 µM. The essentials: as §3
The mark [2] stands for this setting: at 45.9 µM (top of the series), tumour line B.
The mark [3] stands for this setting: at 45.9 µM (top of the series), tumour line D.
Setting [4] is: at 46 µM (top of the series), tumour line A.
[5] abbreviates: at 46.1 µM (top of the series), tumour line C.
Setting [6] is: at 20 µM (top of the series), tumour line C.
[7] abbreviates: at 21.2 µM (top of the series), tumour line B.
[8] abbreviates: at 21.2 µM (top of the series), tumour line D.
Setting [9] is: at 21.3 µM (top of the series), tumour line A.
On the % scale 0 is the no-effect control and ±100 the full control effect.

`NC(N)=NCCC[C@H](N)C(=O)O`: the activity change, negative = cytotoxicity in the experiment with MCC-26 is 1.83% [at 4.84 µM]; in the experiment on MKL-1, 12.8% [at 4.84 µM]; in the experiment with MKL-2 it was 13.9% [at 4.84 µM]; in the experiment on UISO it was 9.23% [at 4.84 µM]; with WaGa, 4.2% [at 4.84 µM]; with C33A it was -3.38% [at 6.55 µM]. For the same compound, the activity change, negative = cytotoxicity was 24.7% [at 6.55 µM] with CAOV3; 1.66% [at 6.55 µM] with CASKI; 2.88% [at 6.55 µM] in the experiment on Es-2; 8.2% [at 6.55 µM] with HeLa; 14.9% [at 6.55 µM] in the experiment on Hek293T; 7.79% [at 6.55 µM] in the experiment on JEG-3. The activity change, negative = cytotoxicity is 6.81% [at 6.55 µM] with OV90; 23.1% [at 6.55 µM] in the experiment with PA-1; 0% [at 6.55 µM] in the experiment with SKOV3; -4.36% [at 6.55 µM] in the experiment with Tov-21-G; 4.12% [at 6.55 µM] in the experiment with Tov112D. The outcome in the experiment on NIH3T3 was “inactive [at 4.96 µM]”. Moreover, the activity, negative = cell killing in experiment [1] (setting [2]) is -14.6%; in experiment [1] (setting [3]), -0.948%; in experiment [1] (setting [4]), -22.1%; in [1] (setting [5]), 18.8%. Besides, the Potency result in the experiment with astro is “inactive”.

Turning to `CC(C)(C)C(=O)C(Oc1ccc(Cl)cc1)n1ccnc1` (stereo not drawn), the Potency result in the experiment on MCC-26, in the experiment with MKL-1, in the experiment on MKL-2, with WaGa, with C33A and in the experiment on CAOV3 was “inactive” in each case. The Potency result in the experiment with CASKI, in the experiment with Es-2, with HeLa, with Hek293T, in the experiment with JEG-3 and in the experiment on OV90 was “inactive” throughout. Further, the Potency result in the experiment with PA-1, in the experiment with SKOV3, with Tov-21-G, in the experiment on Tov112D and in the experiment with astro was “inactive” throughout. Besides, in the experiment on NIH3T3, the outcome was inactive. Moreover, the Potency in the experiment on UISO was 11.9 µM (active); in experiment [1] (tumour line A), 12.6 µM (active). In addition, the activity, negative = cell killing was -7.03% in experiment [1] (setting [2]), -26.6% in experiment [1] (setting [3]) and -0.0869% in experiment [1] (setting [5]).

Take `CCn1cc(C(=O)O)c(=O)c2cnc(N3CCNCC3)nc21`: the Potency entry in the experiment on MCC-26, in the experiment with MKL-1, in the experiment with MKL-2, in the experiment on UISO, in the experiment on WaGa and in the experiment on C33A was “inactive” throughout. For the same compound, the Potency entry in the experiment on CASKI, in the experiment on Es-2, with HeLa, with Hek293T, in the experiment on JEG-3 and with OV90 was “inactive” in each case. For the same compound, the Potency entry in the experiment with PA-1, in the experiment on SKOV3, in the experiment with Tov-21-G, in the experiment on Tov112D and in the experiment with astro was “inactive” each time. In addition, in the experiment on NIH3T3, the compound was classed as inactive. The activity, negative = cell killing in [1] (setting [6]) is -6%; in experiment [1] (setting [7]), -11.9%; in [1] (setting [8]) it was -14.4%; in experiment [1] (setting [9]), -22%.

In the case of `Cn1cc[nH]c1=S`, the Potency result in the experiment with MCC-26, in the experiment on MKL-1, with MKL-2, with UISO, in the experiment on WaGa and in the experiment on C33A was “inactive” in each case. The Potency entry with CASKI, in the experiment on Es-2, in the experiment with HeLa, in the experiment with Hek293T, in the experiment with JEG-3 and with OV90 was “inactive” throughout. In addition, the Potency result with PA-1, in the experiment on SKOV3, in the experiment on Tov-21-G, with Tov112D and with astro was “inactive” each time. The outcome in the experiment on NIH3T3 was inactive. The activity, negative = cell killing is 3.07% in experiment [1] (setting [6]), -12.9% in experiment [1] (setting [7]), -12.3% in [1] (setting [8]) and -28.7% in experiment [1] (setting [9]).

Turning to `CO/N=C(\C(=O)N[C@@H]1C(=O)N2C(C(=O)O)=C(CSc3nc(=O)c(O)nn3C)CS[C@H]12)c1csc(N)n1`, the Potency result in the experiment with MCC-26, in the experiment with MKL-1, in the experiment on MKL-2, with UISO, in the experiment on WaGa and in the experiment on C33A was “inactive” each time. For the same compound, the Potency entry in the experiment with CAOV3, in the experiment on CASKI, with Es-2, in the experiment with HeLa, in the experiment on Hek293T and with JEG-3 was “inactive” throughout. The Potency result in the experiment with OV90, with PA-1, in the experiment with SKOV3, in the experiment on Tov-21-G, with Tov112D and with astro was “inactive” each time. Also, the compound was called inactive with NIH3T3. Moreover, the activity, negative = cell killing in [1] (setting [2]) is -2.24%; in experiment [1] (setting [3]) it was -10.7%; in experiment [1] (setting [4]), -24.8%; in experiment [1] (setting [5]) it was -11.4%.
